Bst PK mod = Pyruvate Kinase; purified pyruvate kinase, luminescence ATP production; ribose 5-phosphate activator present at AC10; actives 1.2% (n = 51,000); AID 361, 2006; Potency, µM; in the data active = potency below about 11 µM; inconclusive = mostly about 12 µM to 25 µM;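 the screen sought inhibitors and activators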;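 note: potency is the fitted concentration of half-maximal effect; scaled between full activation by ribose 5 phosphate and full inhibition by luteolin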
HBB splice mod = qHTS Assay for Modulators of Hemoglobin Beta Chain Splicing | HBB splicing reporter cell assay, activation; EGFP reporter with mutant IVS2-654 intron; response scale: normalised to 500 nM splice-correcting PNA | Potency, µM (highest dose often 46.1 µM), inactives show at the highest dose activation, hits mostly activators | actives 0.06% (n = 65,000) | AID 925, 2007; note: potency is the fitted concentration of half-maximal effect; 0% is about no effect
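Compounds were applied for 2 days to HeLa EGFP-654 cells, 500/well in Optimem with 2% FCS. The reporter's EGFP is disrupted by mis-splicing of beta-globin intron IVS2-654. Readout: summed well GFP fluorescence from 488 nm laser scanning; reference was 500 nM antisense […] 654 PNA.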
Ub-GFP proteasome = Ubiquitin-GFP Assay; Ubiquitin-GFP reporter cells, proteasome inhibition, GFP fluorescence; response scale: untreated = 0%, 10 µM MG-132 = 100%; Potency, µM (top dose mostly 45.9 µM), without a hit: at the top dose activation (GFP accumulation), hits mostly activators; 67,000 tested, under 10 active; AID 526, 2006; active = well fitted activation curve with a large enough effect, not every such curve was filed as active; inconclusive = small, poorly fitted or top-dose-only effect, or another doubt; inactive = no such curve, though single readings can be large or run the other way; note: potency is the fitted concentration of half-maximal effect
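U2OS cells expressing ubiquitin(G76V)-GFP, seeded overnight in 0.5% FBS medium, then treated 4 hr at 37 C across 46 uM to 2.9 nM. GFP-positive cells counted by laser cytometry (488 ex/515 em); %activity scaled between basal and 10 uM MG-132.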
USP2a inh = qHTS Assay for Inhibitors of Ubiquitin-specific Protease USP2a. Ubiquitin carboxyl-terminal hydrolase 2 (Homo sapiens), O75604. USP2a enzymatic assay, qHTS inhibition. Potency, µM (highest dose often 38.3 µM), for the others: at the top dose activity change, negative = inhibition, most hits filed as inhibitors. actives 0.1% (n = 60,000). AID 927, 2007; note: potency is the fitted concentration of half-maximal effect; nearly all actives have a fitted effect of over 60% in size
Target sequence (O75604 whole entry, looked up): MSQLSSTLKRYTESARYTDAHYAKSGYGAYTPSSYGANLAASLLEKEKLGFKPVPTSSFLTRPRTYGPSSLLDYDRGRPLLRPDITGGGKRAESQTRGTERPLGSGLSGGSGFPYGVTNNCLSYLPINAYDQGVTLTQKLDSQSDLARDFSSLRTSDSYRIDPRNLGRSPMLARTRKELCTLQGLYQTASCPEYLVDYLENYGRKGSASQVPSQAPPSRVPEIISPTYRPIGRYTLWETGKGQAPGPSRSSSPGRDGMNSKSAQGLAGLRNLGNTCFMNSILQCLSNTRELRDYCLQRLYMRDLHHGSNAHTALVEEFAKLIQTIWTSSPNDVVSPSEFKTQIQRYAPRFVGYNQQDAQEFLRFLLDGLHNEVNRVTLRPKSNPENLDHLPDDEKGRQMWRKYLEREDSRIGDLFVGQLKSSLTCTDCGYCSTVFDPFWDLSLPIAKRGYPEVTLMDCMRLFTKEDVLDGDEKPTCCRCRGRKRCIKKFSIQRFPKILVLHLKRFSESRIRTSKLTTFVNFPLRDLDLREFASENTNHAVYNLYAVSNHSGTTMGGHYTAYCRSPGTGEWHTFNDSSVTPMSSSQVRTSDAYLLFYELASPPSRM
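USP2 core (20nM final) preincubated 30 min RT with compound, then Ub-PLA2 20nM and NBD C6-HPC 20uM final added; buffer 20mM Tris-HCl pH 8.0, 2mM CaCl2. Fluorescence Ex 460/Em 535 read at 0 and 2.5 h; normalized to NEM.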
GFP derepression = qHTS Assay for Epigenetic Modulators | mouse C127i GFP locus derepression, cytometry, 30 h | Potency, µM (doses to about 46.1 µM), for the others: at the top dose GFP derepression (activation) | actives 0.09% (n = 68,000) | AID 597, 2007; note: % of control where 0% means no effect
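Murine C127i mammary cells carrying a silenced, stably integrated CMV-driven GFP reporter were treated with compound for 30 hours at 37 C. After PBS washes, GFP-positive cells were counted by laser-scanning microplate cytometry.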
Hsp90 Hop PPI = qHTS Assay for Disrupters of an Hsp90 Co-Chaperone Interaction; Hsp90 C-terminal peptide / TPR2A (Hop) interaction, human; AlphaScreen TPR2A-His6 binding biotin-Hsp90 C-terminal peptide; actives 0.44% (n = 71,000); AID 595, 2007; Potency, µM (highest dose often 57 µM), for the others: top-dose activity change, negative = inhibition; active = well fitted curve in either direction with a large enough effect; inconclusive = small, poorly fitted or top-dose-only effect, or another doubt; note: potency is the fitted concentration of half-maximal effect; % is set by controls: 0 for no effect and ±100 for the full control effect
The depositor's hits bear a star; [ ] = dose if it differs, or a comment. The list is not random: actives were taken first. Their share in the collection is about 1.3%. Unless noted, calls come from the whole dose curve; as a rule, active = well fitted curve in the direction sought with a large enough effect; inconclusive = small, poorly fitted or top-dose-only effect, or another doubt; inactive = no such curve, though single readings can be large; an effect the other way counts as inactive or inconclusive.

How did Cc1ccc(S(=O)(=O)N[C@H]2COC(=O)[C@@H](Cc3ccccc3)NC(=O)[C@@H](C)COC(=O)C/C=C\[C@@H]2C)cc1 do in these assays?
HBB splice mod: -0.3%[9.22 µM]

What do the screens show for `NC(=O)c1ccccc1NS(=O)(=O)Cc1ccc(Cl)cc1`?
Bst PK mod: >57; HBB splice mod: -1.0%; Ub-GFP proteasome: -4.2%; USP2a inh: 3.2%; GFP derepression: 4.2%; Hsp90 Hop PPI: -1.8%

What do the screens show for `CCCCCCCCCCCCCCCCCCOC[C@@H](COP(=O)([O-])OCC[N+](C)(C)C)OC`?
HBB splice mod: 2.2%; Ub-GFP proteasome: 1.6%; USP2a inh: 18.9%; GFP derepression: -1.1%; Hsp90 Hop PPI: -1.9%

What do the screens show for `Cc1cc(C)cc(-n2c3nc4ccccc4nc3c3c(=O)n(Cc4ccco4)cnc32)c1`?
Bst PK mod: >25.6; GFP derepression: 12.6µM*

Results for C/C(=C\CNc1ncnc2c1ncn2[C@@H]1O[C@@H](CO)[C@@H](O)[C@H]1O)CO ?
Ub-GFP proteasome: 7.7%; GFP derepression: -2.3%[9.22 µM]; Hsp90 Hop PPI: -3.7%

What do the screens show for `C=CCn1c(-c2ccc(OC)c(OC)c2)cs/c1=N\c1ccccn1`?
Bst PK mod: 6.93*; HBB splice mod: -3.1%; Ub-GFP proteasome: -8.5%; USP2a inh: -6.9%; GFP derepression: 2.2%; Hsp90 Hop PPI: -28.0%

How did NC(=O)c1ccccc1NC(=O)CS(=O)(=O)Cc1ccccc1 do in these assays?
Bst PK mod: 2.95*; HBB splice mod: -2.0%; Ub-GFP proteasome: 6.0%; USP2a inh: -2.8%; GFP derepression: 3.1%; Hsp90 Hop PPI: -6.3%

Results for c1cnc2c(c1)ccc1cccnc12 ?
HBB splice mod: 0.9%[9.22 µM]; Ub-GFP proteasome: 3.4%[9.17 µM]; USP2a inh: 5.1%; GFP derepression: 2.2%[9.22 µM]; Hsp90 Hop PPI: 0.631µM*

Results for O=C(COc1ccccc1)Nc1ccc(-c2nnc(-c3ccco3)o2)cc1 ?
Bst PK mod: >25.6; GFP derepression: -0.4%[20.6 µM]

How did CCOc1ccc(NC(=O)CSc2nnc(-c3ccncc3)n2CC2CCCO2)cc1 (stereo not given) do in these assays?
Bst PK mod: >57; Ub-GFP proteasome: -3.1%; USP2a inh: -18.1%; GFP derepression: 0.0%; Hsp90 Hop PPI: -0.2%

What do the screens show for `Cc1nn2cc(-c3ccccc3)nc2s1`?
Bst PK mod: inconclusive; HBB splice mod: -0.2%[57.5 µM]; Ub-GFP proteasome: 1.0%; USP2a inh: -3.0%; GFP derepression: 0.0%; Hsp90 Hop PPI: 1.1%

How did COC1=CC(=O)C(O)=C/C1=C\C=C\c1ccccc1 do in these assays?
USP2a inh: 2.6%

How did COC(=O)/C=c1/sc2n(c1=O)CCN=2 do in these assays?
Bst PK mod: >57; HBB splice mod: 0.7%[57.5 µM]; Ub-GFP proteasome: -3.5%; USP2a inh: -2.2%; GFP derepression: -2.2%; Hsp90 Hop PPI: -0.2%

How did O=c1c2c([nH]c3ccc(Br)cc13)CCCC2 do in these assays?
HBB splice mod: -1.2%; Ub-GFP proteasome: 4.3%; USP2a inh: -5.7%; GFP derepression: 1.3%; Hsp90 Hop PPI: -4.0%

Results for N#CC1=C(N)Oc2c(ccc3cccnc23)C1c1cccnc1 (stereo not given) ?
Bst PK mod: inconclusive; HBB splice mod: -0.2%[57.5 µM]; Ub-GFP proteasome: 2.0%; USP2a inh: 15.1%; GFP derepression: 20.3%; Hsp90 Hop PPI: 31.6µM*

Results for O=C(O)c1cccc(COc2ccccc2Cl)c1 ?
Bst PK mod: 6.74*; HBB splice mod: 2.2%; Ub-GFP proteasome: -4.0%; USP2a inh: -3.2%; GFP derepression: 1.6%; Hsp90 Hop PPI: -3.5%

Results for CN1CCCN(C(=O)Cc2c(Cl)cccc2Cl)c2nc3ccccc3nc21 ?
Bst PK mod: >11.4; HBB splice mod: 10µM*; Ub-GFP proteasome: -4.7%; USP2a inh: -4.1%; GFP derepression: 3.7%; Hsp90 Hop PPI: inconclusive

Results for CC(=O)NC12CC3CC(C1)CC(C(=O)OCC(=O)c1ccc4c(c1)OCCO4)(C3)C2 ?
Bst PK mod: 4.26*; HBB splice mod: -0.1%; Ub-GFP proteasome: 3.5%; USP2a inh: 34.4%; GFP derepression: 1.1%; Hsp90 Hop PPI: -3.3%

Results for CCOC(=O)CSc1nc(-c2ccc3c(c2)OCO3)ccc1C#N ?
Bst PK mod: 4.32*; GFP derepression: 1.7%[20.6 µM]

What do the screens show for `COC(=O)c1c(-c2cccs2)csc1NC(=O)c1cccnc1`?
Bst PK mod: 7.67*; HBB splice mod: -0.5%[57.5 µM]; Ub-GFP proteasome: -3.8%; USP2a inh: 1.5%; GFP derepression: -2.8%; Hsp90 Hop PPI: inconclusive

What do the screens show for `O=c1cc(-c2ccccc2)oc2cc(O[C@H]3O[C@H](CO)[C@@H](O)[C@H](O)[C@@H]3O)c(O)c(O)c12`?
Ub-GFP proteasome: -2.6%; GFP derepression: -2.3%[9.22 µM]; Hsp90 Hop PPI: -6.3%

How did CC1CCCCN1c1nc(-c2ccncc2)nc2ccccc12 (stereo not given) do in these assays?
Bst PK mod: >11.4; HBB splice mod: 2.3%[1.84 µM]; Ub-GFP proteasome: 1.6%; USP2a inh: 10µM*; GFP derepression: 2.6%; Hsp90 Hop PPI: 5.0%

Results for Cc1ccc(N=c2oc3cc(O)ccc3cc2C(N)=O)cc1 ?
Bst PK mod: 9.34*; HBB splice mod: -0.8%; Ub-GFP proteasome: 0.0%; USP2a inh: 28.5%; GFP derepression: 0.0%; Hsp90 Hop PPI: -5.3%

How did COC(=O)[C@](C)(N)Cc1ccc(O)cc1 do in these assays?
HBB splice mod: 1.7%; Ub-GFP proteasome: -4.6%; USP2a inh: -1.6%; GFP derepression: -2.2%; Hsp90 Hop PPI: -6.4%

How did Cc1ccc(Oc2cc(C)nc(-c3ccccc3O)n2)cc1 do in these assays?
Bst PK mod: >57; HBB splice mod: -0.4%[57.5 µM]; Ub-GFP proteasome: 7.9%; USP2a inh: -4.6%; GFP derepression: -3.2%; Hsp90 Hop PPI: 23.2%

What do the screens show for `Cc1ccc2nc(NC(=O)c3cccs3)sc2c1`?
Bst PK mod: 4.21*; HBB splice mod: -3.2%; Ub-GFP proteasome: 4.7%; USP2a inh: -4.7%; GFP derepression: 1.2%; Hsp90 Hop PPI: 2.1%

What do the screens show for `CC1O[C@@H](O[C@@H]2C(O)C[C@H](O[C@@H]3C(O)C[C@@H](OC4CC[C@@]5(C)C6CC(O)[C@@]7(C)C(C8=CC(=O)OC8)CC[C@@]7(O)C6CC[C@@H]5C4)OC3C)OC2C)CC(O)[C@H]1O` (stereo not given in full)?
USP2a inh: 6.1%
